Results as given in PubChem BioAssay (EPA / NIEHS).
Active and inactive are the calls of the source. The calls were made as follows: active = hit-call score of the fitted dose curve at least 0.9, where 1 is the maximum; inactive = score below 0.9.

Each compound was assayed on ATP-citrate lyase (ACLY), ACLY (gene 47) (assay: LTEA_HepaRG_ACLY: Life Technologies and Expression Analysis (LTEA) Assay for ATP-citrate lyase (ACLY) using HepaRG (AID 2283466)). Conditions: mRNA level, 48 h; actives raise or lower the signal.
Protocol: LTEA_HepaRG is a cell based, multiplexed-readout assay that uses HepaRG, a human liver cell line, with measurements taken at 48 hours after chemical dosing on a 96-well plate.LTEA_HepaRG_ACLY is one of 102 assay component(s) measured in the LTEA HepaRG cell culture assay. It is a marker of Steatosis.Data from the assay component LTEA_HepaRG_ACLY was analyzed into 1 endpoint. This assay endpoint, LTEA_HepaRG_ACLY, was analyzed with bidirectional fitting relative to DMSO as the negative control and baseline of activity. Using a type of inducible reporter, measures of mRNA induction for gain or loss-of-signal activity can be used to understand regulation of transcription factor activity. To generalize the intended target to other relatable targets, this assay endpoint is annotated to the lyase intended target family, where the subfamily is steatosis.
A total of 1060 chemcials from the ToxCast library were tested in eight-point concentration-response experiments. Cell culture and cytotoxicity assays were conducted at Thermo Fisher Scientific's Custom Services facility (Madison, WI). A single lot of human HepaRG cells (Thermo Fisher Scientific, Frederick, MD) was used for the cell culture experiments. 96-well format collagen type I coated plates of human HepaRG cells were prepared using established methods. Briefly, cryopreserved HepaRG cells were thawed, plated at a density of approximately 100,000 cells/well in HepaRG Thaw, Plate, and General Purpose media (HPRG770, Thermo Fisher Scientific), and incubated for 48 hours. 0.5% DMSO was selected as vehicle control to balance the requisite need of DMSO in HepaRG cultures to maintain differentiation (for example, baseline metabolism, proportions of hepatocytes vs. cholangiocytes), while enabling further hepatic receptor pathway activation (for example, PXR and CAR) in response to chemical exposure. 48 hours after plating, the culture medium was replaced with HepaRG Serum-Free Incudtion Media. Cells were exposed to each test chemical in duplicate and maintained in CO2 incubators for another 48 hours. Chemical plates were thawed to room temperature and 200x concentrations of treatment groups were prepared. 8-point conentration-reponse curves were made with the highest exposure at 100 uM, followed by half-log dilutions, all in 0.5% DMSO. Each test plate contained variouse controls, induction positive controls (1mM phenobarbital), cytotoxicity positive controls ([…] aflatoxin B1), vehicle controls (0.5% DMSO), and total lysis controls (0.5% DMSO). Cell morphology images were taken using an Essen IncuCyte FLR automated microscope, with six 96-well plates imaged in about 24 minutes. Images were captured and exported and JPEG files. Spent culture media was transfered to black-well plates for the LDH assay, and remaining media was sorted at -80 C for later use. Cells were treated with RLT buffer and frozen until shipped for gene expression analysis. Total RNA was isolated from the cell suspension in 75 uL of Buffer RLT (Qiagen, Germantown, MD 20874) by Quintiles/Expression Analysis (Durham, NC) using a custom isolation procedure. Total RNA from each plate well was transferred to a preamplification plate. Fluidigm's 96.96 Dynamic ArrayTM (Fluidigm, Amsterdam, the Netherlands) technology was used for gene expression analyses by quantitative reverse transcription polymerase chain reaction (qRT-PCR, performed by Quintiles/Expression Analysis, Durham, NC)89. Standard TaqManTM Assays (Applied Biosystems/ThermoFisher Scientific, Foster City, CA) were used to assess the expression of 93 genes selected based on their selectivity and sensitivity to important hepatic receptors known to be modulated by environmental chemicals; importance in human hepatocyte functionality; and hepatotoxicity. […]

Structure (SMILES)	outcome	AC50
CCCCOCCOCCOCc1cc2c(cc1CCC)OCO2	inactive	
COc1c(Cl)ccc(Cl)c1C(=O)O	inactive	
CSC(=O)c1cccc2nnsc12	inactive	
O=C(c1ccccc1)C1CCCCC1	inactive	
c1ccc(Nc2ccccc2)cc1	inactive	
COC(=O)c1ccc(I)cc1S(=O)(=O)NC(=O)Nc1nc(C)nc(OC)n1	inactive	
CCCOC(=O)NCCCN(C)C	inactive	
O=C(O)c1ccccc1	inactive	
Cc1nn(C)c(Oc2ccccc2)c1C=NOCc1ccc(C(=O)OC(C)(C)C)cc1		1.11 µM (active)
CC(=O)[C@H]1CC[C@H]2[C@@H]3CCC4=CC(=O)CC[C@]4(C)[C@H]3CC[C@]12C		83.2 µM (active)
CCOC(=O)COc1cc(-n2ncc(C(F)(F)F)c(C)c2=O)c(F)cc1Cl	inactive	
COC(=O)CSc1cc(N=c2sc(=O)n3n2CCCC3)c(F)cc1Cl	inactive	
C#CCOC(=O)[C@@H](C)Oc1ccc(Oc2ncc(Cl)cc2F)cc1	inactive	
CCOC(=O)NCCOc1ccc(Oc2ccccc2)cc1	inactive	
CCOC(=O)c1ccc(O)cc1	inactive	
COC(=O)c1ccccc1C(=O)O	inactive	
N#CSCSc1nc2ccccc2s1	inactive	
O=C(Nc1ccc([N+](=O)[O-])cc1Cl)c1cc(Cl)ccc1O		3.76 µM (active)
c1ccc2[nH]c(-c3cscn3)nc2c1	inactive	
O=C(c1ccc(O)cc1O)c1ccc(O)cc1O	inactive	

Structure (SMILES)	outcome	AC50
CCSC(=O)N(CC(C)C)CC(C)C	inactive	
CCCCCOC(=O)COc1cc(N2C(=O)C3=C(CCCC3)C2=O)c(F)cc1Cl	inactive	
C[C@]12C[C@H](O)[C@H]3[C@@H](CCC4=CC(=O)CC[C@@]43C)[C@@H]1CC[C@@H]2C(=O)CO	inactive	
CCOC(=O)C(C)Oc1ccc(Oc2nc3ccc(Cl)cc3o2)cc1 (stereo not given)	inactive	
CC(=O)S[C@@H]1CC2=CC(=O)CC[C@]2(C)[C@H]2CC[C@@]3(C)[C@@H](CC[C@@]34CCC(=O)O4)[C@H]12	inactive	
O=C(O)C1(C(=O)Nc2ccc(Cl)cc2Cl)CC1	inactive	
CCCCCCC(C)OC(=O)COc1nc(F)c(Cl)c(N)c1Cl (stereo not given)	inactive	
CCN(Cc1c(F)cccc1Cl)c1c([N+](=O)[O-])cc(C(F)(F)F)cc1[N+](=O)[O-]	inactive	
N[C@@H](Cc1cc(I)c(Oc2ccc(O)c(I)c2)c(I)c1)C(=O)O	inactive	
Oc1ccc(C(c2ccc(O)cc2)C(Cl)(Cl)Cl)cc1		78.5 µM (active)
C=CCOC(Cn1ccnc1)c1ccc(Cl)cc1Cl (stereo not given)	inactive	
S=C([S-])NCCNC(=S)[S-].[Mn+2]		0.871 µM (active)
CCCCOC(=O)C(C)Oc1ccc(Oc2ccc(C(F)(F)F)cn2)cc1 (stereo not given)	inactive	
CCCCC(CC)COC(=O)c1ccccc1C(=O)O (stereo not given)	inactive	
C[C@]12CC[C@@H]3c4ccc(O)cc4C[C@@H](CCCCCCCCCS(=O)CCCC(F)(F)C(F)(F)F)[C@H]3[C@@H]1CC[C@@H]2O (stereo not given in full)	inactive	
CCOC(=O)C(C)Oc1ccc(Oc2cnc3cc(Cl)ccc3n2)cc1 (stereo not given)	inactive	
CC1(C)C(C=C(Cl)Cl)C1C(=O)OCc1cccc(Oc2ccccc2)c1 (stereo not given)	inactive	
CC(C)(C)[C@@H](O)[C@@H](Cc1ccc(Cl)cc1)n1cncn1		50 µM (active)
CN(C)C(=O)Nc1ccc(Cl)c(Cl)c1	inactive	
C#C[C@]1(O)CC[C@H]2[C@@H]3CCC4=CC(=O)CC[C@@H]4[C@H]3CC[C@@]21CC	inactive	
